Assay results reported in ChEMBL document CHEMBL1157539, “Thousands of chemical starting points for antimalarial lead identification” (Nature, 2010).

How the values were obtained:
Assay type in all cases: functional
Plasmodium falciparum [1] = assay: GSK_TCMDC: Inhibition of Plasmodium falciparum 3D7 in whole red blood cells, using parasite LDH activity as an index of growth. Test compounds present at 2uM
Plasmodium falciparum [2] = assay: GSK_TCMDC: Inhibition of Plasmodium falciparum Dd2 in whole red blood cells, using parasite LDH activity as an index of growth. Test compounds present at 2uM
HepG2 = assay: GSK_TCMDC: Percent inhibition of human HepG2 cell line. Test compounds present at 10uM.

Row | Compound | Inhibition (Plasmodium falciparum [1]) [%] | Inhibition (Plasmodium falciparum [2]) [%] | Inhibition (HepG2) [%]
1 | COc1ccc(-c2nc3c4ccccc4c4ccc(I)cc4c3[nH]2)cc1 | 96 | 16 | 4
2 | COc1cc(-c2nc(-c3ccncc3)c(-c3ccc4c(c3)CCC4=NO)[nH]2)ccc1OCCN1CCCCC1.Cl | 100 | 80 | 75
3 | COc1ccccc1C1CCN(C2CCC(NC(=O)c3cc4cc(C(C)C)ccc4[nH]3)CC2)CC1 (centres undefined) | 100 | 98 | 100
4 | Cc1cccc2nc(-c3ccc(-c4cccc(C(=O)NCCN5CCCC5)c4)s3)[nH]c12 | 94 | 2 | 22
5 | COc1cc(Cc2cnc(N)nc2N)cc(OCC(C)(C)C(=O)O)c1OC | 89 | 0 | 0
6 | Cl.N=C(N)c1ccc(-c2cc3ccc(C(=N)N)cc3[nH]2)cc1 | 99 | 99 | 18
7 | COc1cc(C(C)C)ccc1C1CCN(CCCCNC(=O)c2ccc(NC(=O)c3ccc(Cl)cc3)cc2)CC1.O=C(O)/C=C/C(=O)O | 98 | 99 | 100
8 | Nc1ccc2[nH]cc(C3CCN(CC4CCC(NC(=O)/C=C/c5ccc(Cl)c(Cl)c5)CC4)CC3)c2n1 (centres undefined) | 100 | 93 | 18
9 | COc1ccc2c(=NN=Cc3ccccc3F)cc(C)[nH]c2c1 | 90 | 12 | 4
10 | CCOC(=O)C(C#N)NC(=O)C=Cc1ccccc1 (centres undefined) | 96 | 9 | 0
11 | COc1ccc(-c2cccc(NC(=O)c3cccc(C#N)c3)c2)cc1CN1CCNCC1.O=C(O)C(F)(F)F | 100 | 15 | 27
12 | CC(C)C[C@H](NC(=O)c1cc(-c2ccc(F)cc2)no1)C(=O)O.CC(C)C[C@H](NC(=O)c1conc1-c1ccc(F)cc1)C(=O)O | 82 | 4 | 7
13 | Cl.O=c1cc(NCCCNCc2cc3ccc(Br)cc3s2)[nH]c2ccccc12 | 92 | 8 | 18
14 | COc1ccc(CCN2CCC(CN(C)Cc3cnn(-c4ccccc4)c3)CC2)cc1 | 90 | 5 | 25
15 | CC(=O)Nc1ncc(C(=O)Nc2cccc(-c3ccc(-c4nc5cccc(C)c5[nH]4)cc3)c2)s1 | 100 | 78 | 69
16 | COc1ccc(C2CC(c3cccs3)=NN2C(=O)CNc2ccccc2F)cc1OC (centres undefined) | 87 | 45 | 11
17 | FC(F)(F)c1ccc2[nH]c(-c3cccc(-c4ccc(CNCc5ccccc5)cc4)c3)nc2c1.O=C(O)C(F)(F)F | 100 | 99 | 25
18 | CN(C)c1ccc(-c2csc(C(=O)NC3CCN(CCC(C)(C)C)C3)c2)cc1.O=C(O)C(F)(F)F (centres undefined) | 95 | 36 | 20
19 | c1ccc2c(CNc3nc(NCC4CCCCC4)nc4[nH]cnc34)cccc2c1 | 89 | 44 | 0
20 | Cc1cc(=NN=Cc2ccc(Cl)cc2)c2cc(F)ccc2[nH]1 | 100 | 98 | 6
21 | CCN1CCC(N(Cc2ccc(-c3ccc(Cl)cc3)cc2)C(=O)Cn2c(CCc3cccc(F)c3F)cc(=O)c3ccccc32)CC1.O=C(O)C(O)C(O)C(=O)O | 99 | 95 | 100
22 | CS(=O)(=O)N(c1ccccc1)c1cc(C(=O)N[C@@H](Cc2ccccc2)[C@H](O)CNC2CCCCC2)cc(N2CCCC2=O)c1 | 100 | 97 | 8
23 | CN1CCc2ccc(NC(=O)Nc3ccc(-c4ccccc4)cc3)cc2C1 | 90 | 45 | 24
24 | O=C(c1cncc(-c2ccccc2)c1)N(Cc1cncn1Cc1ccccc1F)CC1CC1 | 100 | 0 | 0
25 | COc1ccc2c(OC)ccc(CNCCCCCCNCc3ccc(OC)c4ccc(OC)cc34)c2c1.CS(=O)(=O)O | 100 | 98 | 100
26 | CCOc1ccc(OCC)c(N2CCN(CCCCNC(=O)c3ccc(NC(=O)c4ccc(Cl)cc4)cc3)CC2)c1 | 97 | 40 | 13
27 | O=S(=O)(Nc1cccc(CCN2CCC(N3CCCCC3)CC2)c1)c1ccc(Oc2ccccc2)cc1 | 100 | 25 | 28
28 | CC(C)N1CCCN(C(=O)C2CCN(c3ccc(C(=O)N4CCCC4)cn3)CC2)CC1.Cl | 86 | 12 | 41
